Assay results published in PubChem BioAssay AID759 (NMMLSC, 2007).
In all, about 190,000 compounds went through this assay and about 270 (0.14%) were called active. About 2% were inconclusive and are not listed. This is one part of a sample in which actives are shown more often than they occur.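 The calls were made as follows: active = GTP binding activity at least 20% away from the 100% baseline, either lowered as inhibitor or raised as activator; inconclusive = flagged as likely green fluorescent, judged across all proteins in the well; inactive = the rest.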

Target: GTPase HRas (Homo sapiens) (UniProt P01112)
Experiment: HRas wt fluorescent GTP binding changes, either direction – biochemical, wildtype, bead-based flow cytometry, multiplex, primary screen (AID 759);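 also: 0% = unlabeled GTP competition control and 100% = no-compound control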
Conditions: GST-Ras wt beads, Bodipy-FL-GTP binding, at 10 µM, actives lie on both sides

GTPase HRas (Homo sapiens), sequence (P01112 whole entry, looked up): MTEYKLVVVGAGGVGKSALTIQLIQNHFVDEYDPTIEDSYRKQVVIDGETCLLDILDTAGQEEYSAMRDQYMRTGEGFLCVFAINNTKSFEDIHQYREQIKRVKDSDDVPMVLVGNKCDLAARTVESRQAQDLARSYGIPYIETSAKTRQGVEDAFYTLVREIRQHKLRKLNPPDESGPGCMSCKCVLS

GTP binding activity, inactive:
COc1ccc(N2CCN(CCCNC(=O)C3CCN(S(=O)(=O)N4CCOCC4)CC3)CC2)cc1 96%
O=C(c1ccncc1)c1ccc([N+](=O)[O-])cc1 94%
NC(=O)COc1ccc(C23CC4CC(CC(C4)C2)C3)cc1 95%
CSc1ncccc1C(=O)N1CCCC(CCC(=O)NCc2ccccc2F)C1 (stereo not drawn) 100%
CCOc1ccc(OCc2cccc(C(=O)N(CC)CC)c2)cc1 98%
Cc1ccc(NC(=O)CSc2nc(CSc3ccc(C)cc3)cc(=O)[nH]2)cc1 95%
CNC(=O)NC(=O)CSc1nnc(-c2ccc(F)cc2)n1CC1CCCO1 (stereo not drawn) 97%
COc1ccc(OCC(=O)NNC(=O)c2cccc(C)c2)cc1 97%
CN1C(=O)/C(=N/OC(=O)c2ccccc2Br)c2ccccc21 91%
COc1cc(C(=O)Nc2cc(C(F)(F)F)ccc2-n2cncn2)cc(OC)c1OC 96%
O=C(CCN1CCCCC1)N=Nc1c(O)[nH]c2ccccc12 98%
Cc1[nH]c2ccccc2c1-c1ccc(Cl)nn1 96%
COc1ccc(NC(=O)c2c(SC)nsc2SC)cc1 101%
CC(CC(=O)O)CC(=O)NNC(=O)c1cccc(Br)c1 (stereo not drawn) 95%
CCSc1nc(C)c(CCOc2cccc(C)c2)c(=O)[nH]1 98%
COC(=O)c1nn(-c2cccc(Cl)c2)ccc1=O 97%
O=C(C1CCN(S(=O)(=O)c2ccc(Br)s2)CC1)N1CCN(C2CCCCC2)CC1 95%
CCOC(=O)CN1CCC(c2ccccc2)CC1 98%
CCc1ccc(NC(=O)C(=O)N/N=C(\C)CC(=O)NCCOC)cc1 96%
COc1cc(/C=N/Nc2ccc(C)cc2)cc(Br)c1O 96%
COc1cc2nc(CN(C)Cc3ccc(F)cc3)[nH]c(=O)c2cc1OC 97%
CC1(C)CC(=O)C(CC(=O)N2CCC(Cc3ccccc3)CC2)C(=O)C1 96%
CCCCn1nc(C(=O)Nc2ccc(S(=O)(=O)Nc3ncccn3)cc2)c2ccccc2c1=O 98%
O=C(CNCc1ccc(Cl)cc1)Nc1cccc(C(=O)O)c1 95%
Nc1nnc(SCn2nnc3ccccc3c2=O)s1 95%
O=C(NCc1nnc(SCC(=O)N2CCC(Cc3ccccc3)CC2)o1)c1ccco1 98%
Oc1cccc2ccc(/C=C/c3ccc(Br)s3)nc12 100%
CCC(=O)/C(=C(/O)c1ccccc1)c1nc2ccccc2[nH]1 98%
COc1cccc(NCCC(=O)c2cccc([N+](=O)[O-])c2)c1 97%
CCc1nnc(NC(=O)CSc2nc(SC)ns2)s1 99%
COc1ccc(S(=O)(=O)Nc2cccnc2)c(Cl)c1Cl 93%
O=C1CC(c2c(F)cccc2Cl)C(n2cncn2)C(O)=C1C1NCCc2ccccc21 (stereo not drawn) 94%
O=C(CCCc1ccccc1)NCc1ccccc1 94%
CCc1ccc(CN(C)Cc2nc(Cc3ccccc3)no2)nc1 98%
CC(C)(O)C#Cc1ncc(C(F)(F)F)cc1Cl 98%
O=C(CCN1C(=O)c2ccncc2C1=O)Nc1cc(F)ccc1F 92%
FC(F)(F)c1cccc(Cc2noc(CN3CCC(N4CCCCC4)CC3)n2)c1 104%
O=C(NCc1ccc(F)cc1)C(c1ccccc1)N(C(=O)c1csnn1)C1CC1 (stereo not drawn) 95%
CCOC(=O)c1sc(NC(=O)c2cc(S(=O)(=O)N3CCOCC3)ccc2C)nc1C 100%
Cc1[nH]c2c(C(=O)N3CCCC(CCC(=O)NCc4ccccc4F)C3)cccc2c1C (stereo not drawn) 106%
O=C(O)/C=C/c1cn(-c2ccccc2)nc1-c1cccs1 92%
O=C1N/C(=N\N=C\c2ccco2)SC1Cc1ccc(F)cc1 (stereo not drawn) 97%
Cc1ccc(CN(Cc2cccnc2)C(=S)Nc2cccc(Cl)c2C)cc1 95%
CN(CC(=O)NC1CCCC1)S(=O)(=O)c1cnc[nH]1 104%
O=S(=O)(NCc1ccccc1)c1ccc(S(=O)(=O)N2CCCC2)cc1 101%
S=c1ccc2ccccc2[nH]1 98%
O=C(O)CCCCCNc1ncnc2ccc(Br)cc12 97%

GTP binding activity, active:
O=C(O)/C=C/c1cn(Cc2ccccc2)nc1-c1cccs1 120% [activator]
